In PubChem BioAssay (Tox21):
Inconclusive results are not listed. Active and inactive are the calls of the source. Unless noted, the call rests on the fitted dose curve; in most records, active means well fitted curve in the direction sought with a large enough effect in the repeat runs; inconclusive means weak or mixed curves; inactive means no such curve, though single readings can be large; an effect the other way counts as inactive or inconclusive.

Key:
[1] = qHTS assay to identify small molecule agonists of the peroxisome proliferator-activated receptor delta (PPARd) signaling pathway - cell viability counter screen (AID 743211); further: on the % scale 0 is the no-effect control and ±100 the full control effect; nearly all actives have a fitted effect of over 55% in size
Outline: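 Viability was measured as CellTiter-Glo luminescence (30 min, room temperature) in the same wells as the beta-lactamase readout. GeneBLAzer PPARd UAS-bla HEK293H cells received compound after 5 h plating and were incubated 17 h at 37 C.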

[2] = qHTS assay to identify small molecule antagonists of the peroxisome proliferator-activated receptor delta (PPARd) signaling pathway - cell viability counter screen (AID 743213); further: on the % scale 0 is the no-effect control and ±100 the full control effect; nearly all actives have a fitted effect of over 50% in size
Outline: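 Luminescence from CellTiter-Glo, added after the bla read and incubated 30 min at room temperature, gives viability of HEK293H PPARd-bla cells exposed to compounds for 17 h at 37 C with 300 nM L165041.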

[3] = qHTS assay to identify small molecule agonists of the farnesoid-X-receptor (FXR) signaling pathway - cell viability counter screen (AID 743218); further: on the % scale 0 is the no-effect control and ±100 the full control effect; nearly all actives have a fitted effect of over 45% in size
Outline: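 Readout: CellTiter-Glo luminescence, 30 min RT, multiplexed after the FXR-bla FRET reading. HEK 293T FXR-UAS-bla cells received compound 5 h post-plating and were incubated 16 h at 37 C.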

[4] = qHTS assay to identify small molecule antagonists of the farnesoid-X-receptor (FXR) signaling pathway - cell viability counter screen (AID 743221; active means well fitted cell-killing curve with a large enough effect in the repeat runs, not every such curve was filed as active; further: on the % scale 0 is the no-effect control and ±100 the full control effect; nearly all actives have a fitted effect of over 50% in size)
Outline: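 Cytotoxicity counter screen run in the FXR-bla reporter wells: HEK 293T cells exposed to compound with 50 uM (final) chenodeoxycholic acid for 16 h, 37 C, then viability measured by CellTiter-Glo luminescence after 30 min, room temperature.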

[5] = molecular target: Vitamin D3 receptor (Homo sapiens) (UniProt P11473); experiment: qHTS assay to identify small molecule agonists of the vitamin D receptor (VDR) signaling pathway (AID 743222; calls by dose curve; further: on the % scale 0 is the no-effect control and ±100 the full control effect)
Sequence of Vitamin D3 receptor (Homo sapiens) (P11473 whole entry, looked up): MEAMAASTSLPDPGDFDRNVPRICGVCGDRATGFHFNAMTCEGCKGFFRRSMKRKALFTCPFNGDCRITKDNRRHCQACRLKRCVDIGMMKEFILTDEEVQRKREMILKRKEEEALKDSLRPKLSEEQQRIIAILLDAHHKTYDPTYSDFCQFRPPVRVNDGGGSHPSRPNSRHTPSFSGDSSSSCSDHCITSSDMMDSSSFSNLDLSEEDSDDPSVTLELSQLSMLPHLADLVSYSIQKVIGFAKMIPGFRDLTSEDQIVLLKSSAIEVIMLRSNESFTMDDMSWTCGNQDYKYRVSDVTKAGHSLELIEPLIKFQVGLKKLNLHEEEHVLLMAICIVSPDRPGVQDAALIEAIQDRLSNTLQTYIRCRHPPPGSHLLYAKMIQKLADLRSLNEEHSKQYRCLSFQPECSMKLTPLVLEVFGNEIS
Outline: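 Following 4 h attachment at 37C, VDR-bla cells (2,000 per well) received DMSO-dissolved compounds or controls. After 16 h incubation, LiveBLAzer B/G FRET substrate was added and fluorescence read 2 h later at room temperature.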

[6] = molecular target: Vitamin D3 receptor (Homo sapiens) (UniProt P11473); experiment: qHTS assay to identify small molecule antagonists of the vitamin D receptor (VDR) signaling pathway (AID 743223; active means well fitted inhibition curve with a large enough effect in the signal ratio in the repeat runs, not every such curve was filed as active; the % refers to the signal ratio; further: on the % scale 0 is the no-effect control and ±100 the full control effect)
Outline: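 Antagonist mode: compound added to VDR-bla cells alongside agonist 1alpha,25-dihydroxyvitamin D3 (3 nM final), incubation 16 h at 37C. Read-out is LiveBLAzer FRET fluorescence, 2 h at room temperature.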

[7] = qHTS assay to identify small molecule agonists of the vitamin D receptor (VDR) signaling pathway - cell viability counter screen (AID 743224); further: series mostly up to about 63 µM; on the % scale 0 is the no-effect control and ±100 the full control effect; nearly all actives have a fitted effect of over 50% in size
Outline: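 In parallel with the bla FRET readout, cytotoxicity toward VDR-bla cells after 16 h compound exposure was assessed by CellTiter-Glo, with luminescence recorded after a 30 min room-temperature incubation.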

[8] = qHTS assay to identify small molecule agonists of the NFkB signaling pathway (AID 1159509; active means well fitted curve in the direction sought with a large enough effect in the signal ratio in the repeat runs, not every such curve was filed as active; the % refers to the signal ratio; further: series mostly up to about 61 µM; on the % scale 0 is the no-effect control and ±100 the full control effect)
Outline: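 Agonist activity was read as beta-lactamase-driven FRET change (460 and 530 nm emission, 405 nm excitation) following 1.5 hr substrate loading at room temperature. Beforehand, ME-180 NFkB-bla reporter cells were treated with compounds for 5 hr at 37 C.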

[9] = qHTS assay to identify small molecule agonists of the NFkB signaling pathway - cell viability counter screen (AID 1159515; calls by dose curve; further: series mostly up to about 61 µM; on the % scale 0 is the no-effect control and ±100 the full control effect; nearly all actives have a fitted effect of over 55% in size)
Outline: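 Plate 2,000 NFkB-bla ME-180 cells/well; incubate overnight. Add compounds, 5 hr at 37 C. Add FRET substrate, 1.5 hr RT. Add CellTiter-Glo, 30 min RT; read luminescence.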

[10] = qHTS assay to identify small molecule agonists of the endoplasmic reticulum stress response signaling pathway (AID 1159516; active means well fitted activation curve with a large enough effect in the signal ratio in the repeat runs, not every such curve was filed as active; the % refers to the signal ratio; further: on the % scale 0 is the no-effect control and ±100 the full control effect)
Outline: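 Beta-lactamase expression from the ER stress response element in HeLa reporter cells is quantified with the LiveBLAzer B/G FRET substrate, read at 405 nm excitation after 2 hr at room temperature, following 5 hr compound treatment at 37 C.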

[11] = qHTS assay to identify small molecule agonists of the endoplasmic reticulum stress response signaling pathway - cell viability counter screen (AID 1159517; calls by dose curve; further: series mostly up to about 61 µM; on the % scale 0 is the no-effect control and ±100 the full control effect; nearly all actives have a fitted effect of over 50% in size)
Outline: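 In parallel with the ESRE reporter read, cytotoxicity was scored by CellTiter-Glo luminescence (30 min, room temperature) on HeLa ESRE-bla cells dosed for 5 hr.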

[12] = qHTS assay to identify small molecule antagonists of the retinoid-related orphan receptor gamma (ROR-gamma) signaling pathway - cell viability counter screen (AID 1159520)
Outline: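 Tet-on ROR gamma CHO cells were given compounds for 2 hr, then doxycycline hyclate at 1 uM final, and incubated 16 hr at 37 C. Viability was measured as ATP content by CellTiter-Glo luminescence.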

[13] = molecular target: Nuclear receptor ROR-gamma (Homo sapiens) (UniProt P51449); experiment: qHTS assay to identify small molecule antagonists of the retinoid-related orphan receptor gamma (ROR-gamma) signaling pathway (AID 1159521)
Outline: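 Antagonist read-out: drop in luminescence (ONE-Glo) from an RORE-LUC reporter in CHO cells with doxycycline-inducible ROR-gamma; 2 hr compound pretreatment, 1 uM doxycycline, 16 hr incubation at 37 C.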

[14] = qHTS assay to identify small molecule agonists of the AP-1 signaling pathway - cell viability counter screen (AID 1159525; calls by dose curve; further: nearly all actives have a fitted effect of over 55% in size)
Outline: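 Same-well cytotoxicity counter screen of the Tox21 10K library in ME-180 cells. The readout is ATP-dependent luminescence after 5 h compound treatment. Data are normalised to DMSO and tetra n-octyl ammonium bromide controls.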

[15] = qHTS assay to identify small molecule agonists of the AP-1 signaling pathway (AID 1159526; calls by dose curve; further: on the % scale 0 is the no-effect control and ±100 the full control effect)
[16] = molecular target: Peroxisome proliferator-activated receptor delta (Homo sapiens) (UniProt Q03181); experiment: qHTS assay to identify small molecule agonists of the peroxisome proliferator-activated receptor delta (PPARd) signaling pathway (AID 743212; calls by dose curve; further: on the % scale 0 is the no-effect control and ±100 the full control effect)
Sequence of Peroxisome proliferator-activated receptor delta (Homo sapiens) (Q03181 whole entry, looked up): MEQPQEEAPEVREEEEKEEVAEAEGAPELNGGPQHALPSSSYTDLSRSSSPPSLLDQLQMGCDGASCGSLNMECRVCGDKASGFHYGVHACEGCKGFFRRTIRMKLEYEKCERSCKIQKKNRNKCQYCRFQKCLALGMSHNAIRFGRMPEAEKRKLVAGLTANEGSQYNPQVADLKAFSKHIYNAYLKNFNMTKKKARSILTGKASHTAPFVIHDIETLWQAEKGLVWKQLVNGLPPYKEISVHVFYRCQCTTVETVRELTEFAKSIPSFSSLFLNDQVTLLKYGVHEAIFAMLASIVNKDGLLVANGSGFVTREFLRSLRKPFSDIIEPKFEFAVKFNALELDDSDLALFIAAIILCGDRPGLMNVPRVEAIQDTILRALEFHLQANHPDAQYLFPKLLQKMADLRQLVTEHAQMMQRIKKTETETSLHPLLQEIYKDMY
Outline: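 Tox21 library screened in GeneBLAzer PPARd UAS-bla HEK293H cells. After compound treatment at 37 C, a FRET-based beta-lactamase substrate was applied for 2 h and fluorescence recorded.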

[17] = qHTS assay to identify small molecule antagonists of the vitamin D receptor (VDR) signaling pathway - cell viability counter screen (AID 743225)
Outline: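 Cytotoxicity counter screen read by CellTiter-Glo luminescence (30 min, room temperature) in the same wells as the VDR-bla antagonist readout. HEK 293T VDR-UAS-bla cells had 16 h at 37C with compound and 3 nM (final) 1-alpha,25-dihydroxyvitamin D3, then 2 h with FRET substrate.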

[18] = molecular target: Bile acid receptor (Homo sapiens) (UniProt Q96RI1); experiment: qHTS assay to identify small molecule antagonists of the farnesoid-X-receptor (FXR) signaling pathway (AID 743217; active means well fitted inhibition curve with a large enough effect in the signal ratio in the repeat runs, not every such curve was filed as active; the % refers to the signal ratio; further: on the % scale 0 is the no-effect control and ±100 the full control effect)
Sequence of Bile acid receptor (Homo sapiens) (Q96RI1 whole entry, looked up): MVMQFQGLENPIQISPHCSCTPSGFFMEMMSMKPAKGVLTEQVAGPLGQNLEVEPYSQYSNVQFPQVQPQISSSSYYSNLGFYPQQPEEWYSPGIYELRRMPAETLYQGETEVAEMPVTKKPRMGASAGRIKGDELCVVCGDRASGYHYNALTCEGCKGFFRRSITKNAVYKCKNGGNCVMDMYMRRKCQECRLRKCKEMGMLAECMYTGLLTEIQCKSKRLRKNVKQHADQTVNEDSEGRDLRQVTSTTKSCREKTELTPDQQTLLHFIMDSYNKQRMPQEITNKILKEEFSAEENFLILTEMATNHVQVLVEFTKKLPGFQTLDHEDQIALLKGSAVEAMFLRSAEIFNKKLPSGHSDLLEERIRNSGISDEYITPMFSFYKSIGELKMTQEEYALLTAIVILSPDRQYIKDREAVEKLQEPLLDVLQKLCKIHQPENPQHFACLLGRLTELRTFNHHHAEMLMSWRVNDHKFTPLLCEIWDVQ
Outline: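 FRET fluorescence after 2 h room-temperature LiveBLAzer loading gives the readout. Prior step: FXR-bla HEK 293T cells, seeded and incubated 5 h, received test compounds plus 50 uM final CDCA for 16 h at 37 °C.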

[19] = molecular target: Bile acid receptor (Homo sapiens) (UniProt Q96RI1); experiment: qHTS assay to identify small molecule agonists of the farnesoid-X-receptor (FXR) signaling pathway (AID 743220; active means well fitted activation curve with a large enough effect in the signal ratio in the repeat runs, not every such curve was filed as active; the % refers to the signal ratio; further: on the % scale 0 is the no-effect control and ±100 the full control effect)
Outline: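 FXR-UAS-bla HEK 293T cells carrying a UAS-driven beta-lactamase reporter were plated for 5 h at 37C/5% CO2, then exposed to DMSO-dissolved Tox21 10K compounds for 16 h at 37C. A LiveBLAzer B/G FRET substrate was loaded for 2 h at room temperature before fluorescence reading.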

[20] = molecular target: Peroxisome proliferator-activated receptor delta (Homo sapiens) (UniProt Q03181); experiment: qHTS assay to identify small molecule antagonists of the peroxisome proliferator-activated receptor delta (PPARd) signaling pathway (AID 743215; active means well fitted inhibition curve with a large enough effect in the signal ratio in the repeat runs, not every such curve was filed as active; the % refers to the signal ratio)
Outline: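 Fluorescence from cleaved LiveBLAzer B/G FRET substrate (2 h, room temperature) reports PPARd-driven beta-lactamase in HEK293H UAS-bla cells. Cells had been treated 17 h at 37 C with compound plus 300 nM final L165041.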

FC(F)(F)C(F)(F)C(F)(F)C(F)(F)C(F)(F)C(F)(F)C(F)(F)C(F)(F)C(F)(F)C(F)(F)F
inactive: activity change, negative = cytotoxicity [1] 5.8% [at 5.95 µM] | viability change, negative = cytotoxic [2] -11.7% [at 6.26 µM] | viability change, negative = cytotoxic [3] 1.72% [at 5.95 µM] | activity change, negative = cytotoxicity [4] 9.95% [at 5.95 µM] | activation [5] 0.833% [at 6.01 µM] | activity change, negative = inhibition [6] -8.47% [at 6.95 µM] | activity change, negative = cytotoxicity [7] 9.06% [at 5.95 µM] | activation [8] -0.0985% [at 6.95 µM] | activity, negative = cytotoxic [9] 0.724% [at 6.95 µM] | activation [10] -9% [at 6.95 µM] | activity change, negative = cytotoxicity [11] -26.7% [at 6.95 µM] | activity, negative = cytotoxicity [12] 0.201% [at 8.39 µM] | activity change, negative = inhibition [13] 29.3% [at 8.39 µM] | viability change, negative = cytotoxic [14] -11.9% [at 6.97 µM] | activation [15] 7.26% [at 6.97 µM]

COc1ccc(N=[N+]([O-])c2ccc(OC)cc2)cc1
inactive: Potency [1] | outcome [16] | Potency [2] | Potency [4] | outcome [5] | outcome [6] | outcome [7] | outcome [17] | outcome [8] | outcome [9] | outcome [10] | outcome [11] | Potency [12] | Potency [13] | outcome [14] | Potency [15]

CC1=CC(C)C(C=O)C(C)C1 (stereo unspecified)
inactive: Potency [1] | Potency [2] | outcome [18] | outcome [19] | outcome [5] | outcome [6] | outcome [7] | outcome [17] | outcome [8] | outcome [9] | outcome [10] | outcome [11] | Potency [12] | Potency [13] | outcome [14] | Potency [15]

CCCCCCC(CCCCCCCCCCC(=O)OCC(COC(C)=O)OC(C)=O)OC(C)=O (stereo unspecified)
inactive: Potency [1] | Potency [2] | outcome [20] | Potency [4] | outcome [5] | outcome [6] | outcome [7] | outcome [17] | outcome [8] | outcome [9] | outcome [10] | outcome [11] | Potency [12] | Potency [13] | outcome [14] | Potency [15]

Oc1ccc2c(c1)OC[C@@H](N1CCC(O)(c3ccc(F)cc3)CC1)[C@H]2O
inactive: Potency [1] | outcome [16] | outcome [20] | outcome [3] | Potency [4] | outcome [5] | outcome [7] | outcome [17] | outcome [8] | outcome [9] | outcome [10] | outcome [11] | Potency [12] | Potency [13] | outcome [14] | Potency [15]

CCCCCCCCCCCCI
inactive: Potency [1] | Potency [2] | outcome [18] | outcome [19] | Potency [4] | outcome [5] | outcome [6] | outcome [7] | outcome [17] | outcome [8] | outcome [9] | outcome [10] | outcome [11] | Potency [12] | Potency [13] | outcome [14] | Potency [15]

CCCCCC[C@@H](CCC)C(=O)O
inactive: Potency [1] | Potency [2] | outcome [3] | Potency [4] | outcome [5] | outcome [6] | outcome [7] | outcome [17] | outcome [8] | outcome [9] | outcome [10] | outcome [11] | Potency [12] | Potency [13] | outcome [14] | Potency [15]

CC1=CC(=O)CCC1
inactive: Potency [1] | outcome [16] | Potency [2] | outcome [3] | Potency [4] | outcome [7] | outcome [17] | outcome [8] | outcome [9] | outcome [10] | outcome [11] | Potency [12] | Potency [13] | outcome [14] | Potency [15]

CCCOCC(C)OCC(C)O (stereo unspecified)
inactive: Potency [1] | Potency [2] | outcome [18] | Potency [4] | outcome [5] | outcome [6] | outcome [7] | outcome [17] | outcome [8] | outcome [9] | outcome [10] | outcome [11] | Potency [12] | Potency [13] | outcome [14] | Potency [15]

Cc1nccn1CC1CCc2c(c3ccccc3n2C)C1=O (stereo unspecified)
inactive: Potency [1] | Potency [2] | outcome [3] | Potency [4] | outcome [5] | outcome [6] | outcome [7] | outcome [17] | outcome [8] | outcome [9] | outcome [10] | outcome [11] | Potency [12] | Potency [13] | outcome [14] | Potency [15]

CC(O)CN(CCCN(C)C)CCCN(C)C (stereo unspecified)
inactive: Potency [1] | Potency [2] | outcome [3] | Potency [4] | outcome [5] | outcome [6] | outcome [7] | outcome [17] | outcome [8] | outcome [9] | outcome [10] | outcome [11] | Potency [12] | Potency [13] | outcome [14] | Potency [15]

CC(=O)O[C@H](CC(=O)[O-])C[N+](C)(C)C
inactive: Potency [1] | outcome [16] | Potency [2] | outcome [3] | Potency [4] | outcome [7] | outcome [17] | outcome [8] | outcome [9] | outcome [10] | outcome [11] | Potency [12] | Potency [13] | outcome [14] | Potency [15]

COc1cc(C(=O)N2CCOCC2)cc(OC)c1OC
inactive: Potency [1] | Potency [2] | outcome [3] | Potency [4] | outcome [5] | outcome [6] | outcome [7] | outcome [17] | outcome [8] | outcome [9] | outcome [10] | outcome [11] | Potency [12] | Potency [13] | outcome [14] | Potency [15]
